This is part of a sample that, as a whole, favours compounds with a hit. Of some 79,000 tested, about 15% had one in any assay. Activity calls are given as the source filed them. Cut-off read from the data, not from the text of the source: active = growth inhibition above about 70%; inactive = the rest.
Columns and labels:
[1] = NCI Yeast Anticancer Drug Screen. Data for the rad52 strain (AID 147);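 note: 0% = growth of vehicle-treated control cultures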; settings: S. cerevisiae rad52 mutant growth inhibition, stronger effect = higher value
Procedure, shortened: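 Compounds are applied to a genetically defined yeast strain lacking normal DNA damage repair, and inhibition of growth is expressed relative to cultures given vehicle only.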

[2] = NCI Yeast Anticancer Drug Screen. Data for the wt1 strain (AID 149);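 note: 0% = growth of vehicle-treated wt1 cultures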; settings: S. cerevisiae wt1 strain (SPY 50644) growth inhibition, stronger effect = higher value
Procedure, shortened: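 Readout: yeast growth inhibition, normalised to vehicle controls, in the wt1 strain exposed to test compounds.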

[3] = NCI Yeast Anticancer Drug Screen. Data for the rad50EPP+ strain (AID 151);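 note: 0% = growth of vehicle-treated control cultures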; settings: S. cerevisiae rad50 mutant strain, stronger effect = higher value
Procedure, shortened: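 Compounds were applied to the rad50EPP+ yeast strain, which bears a defined DNA repair alteration, and growth inhibition was determined relative to vehicle-treated cultures.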

[4] = NCI Yeast Anticancer Drug Screen. Data for the mgt1 strain (AID 153); settings: S. cerevisiae mgt1 mutant growth inhibition, stronger effect = higher value
Procedure, shortened: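 Strain: mgt1 yeast, one of a set carrying defined DNA damage repair or cell cycle control alterations. Compound-treated growth compared with vehicle.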

[5] = NCI Yeast Anticancer Drug Screen. Data for the rad50 strain (AID 155);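 note: 0% = growth of vehicle-only cultures of the same strain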; settings: S. cerevisiae rad50 strain growth inhibition, stronger effect = higher value
Procedure, shortened: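 Compounds were tested on a yeast strain with an engineered DNA damage repair alteration; the reported value is growth inhibition normalised to vehicle treatment.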

[6] = NCI Yeast Anticancer Drug Screen. Data for the mec2-1 strain (AID 157); settings: S. cerevisiae mec2-1 strain, stronger effect = higher value
Procedure, shortened: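 Strain: mec2-1 (DNA repair/cell cycle alteration). Compound exposure, then growth measured; inhibition expressed relative to vehicle.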

[7] = NCI Yeast Anticancer Drug Screen. Data for the rad14 strain (AID 159);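 note: 0% = growth of vehicle-treated control cultures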; settings: S. cerevisiae rad14 strain growth inhibition, stronger effect = higher value
Procedure, shortened: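 Compound-treated yeast with a defined DNA-repair lesion; growth inhibition normalised to vehicle-treated cultures.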

[8] = NCI Yeast Anticancer Drug Screen. Data for the sgs1 mgt1 strain (AID 161);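 note: 0% = growth of cultures given vehicle only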; settings: S. cerevisiae sgs1 mgt1 strain, stronger effect = higher value
Procedure, shortened: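 Inhibition of yeast growth, normalised to vehicle-treated controls, is reported for a strain bearing genetic alterations in DNA damage repair.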

[9] = NCI Yeast Anticancer Drug Screen. Data for the CLN2oe strain (AID 163);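 note: 0% = growth of vehicle-only control cultures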; settings: S. cerevisiae CLN2oe strain, stronger effect = higher value
Procedure, shortened: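 Growth of a genetically modified yeast strain is measured after compound exposure and compared with cultures given vehicle alone.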

[10] = NCI Yeast Anticancer Drug Screen. Data for the cln2 rad14 strain (AID 165);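 note: 0% = growth equal to vehicle treated cultures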; settings: S. cerevisiae cln2 rad14 strain, stronger effect = higher value
Procedure, shortened: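 Compounds are applied to the cln2 rad14 yeast strain, and growth is then compared with that of vehicle-treated cultures to give inhibition.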

[11] = NCI Yeast Anticancer Drug Screen. Data for the bub3 strain (AID 167); settings: S. cerevisiae bub3 mutant strain, stronger effect = higher value
Procedure, shortened: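 Growth of a checkpoint-deficient yeast mutant is measured after compound exposure. Values represent inhibition relative to vehicle.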

[12] = NCI Yeast Anticancer Drug Screen. Data for the wt2 strain (AID 169);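 note: 0% = growth of vehicle-treated yeast cultures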; settings: S. cerevisiae wt2 strain growth inhibition, stronger effect = higher value
Procedure, shortened: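 This strain belongs to a panel of yeast strains with defined genetic alterations in DNA damage repair or cell cycle control. Compounds are applied, and growth inhibition is measured against vehicle-treated cultures.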

[13] = NCI Yeast Anticancer Drug Screen. Data for the mlh1 strain (AID 171);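 note: 0% = growth of vehicle-treated control cultures of the same strain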; settings: S. cerevisiae mlh1 strain growth inhibition, stronger effect = higher value
Procedure, shortened: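 Growth of the mutant yeast strain after compound exposure, expressed as inhibition relative to vehicle-only controls.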

[14] = NCI Yeast Anticancer Drug Screen. Data for the sgs1 strain (AID 173);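 note: 0% = growth of vehicle-only control cultures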; settings: S. cerevisiae sgs1 mutant, stronger effect = higher value
Procedure, shortened: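 Growth of a yeast strain bearing a defined genetic alteration is measured after compound treatment. Inhibition is expressed relative to vehicle-only controls.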

[15] = NCI Yeast Anticancer Drug Screen. Data for the mlh1 rad18 strain (AID 175); settings: S. cerevisiae mlh1 rad18 strain growth inhibition, stronger effect = higher value
Procedure, shortened: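 Read-out is yeast growth inhibition, calculated against vehicle-only controls. The compound was applied to a strain engineered with DNA damage repair alterations.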

[16] = NCI Yeast Anticancer Drug Screen. Data for the rad18 strain (AID 177); settings: S. cerevisiae rad18 mutant growth inhibition, stronger effect = higher value
Procedure, shortened: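 Growth of the mutant yeast strain after compound exposure, normalised to vehicle-only cultures.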

[17] = at 5.0 µM (retest, dose inferred, filed as 0.5)
[18] = at 50.0 µM (retest, dose inferred, filed as 5.0)

Measured: growth inhibition

COc1cc([C@@H]2c3cc4c(cc3C[C@@H]3COC(=O)C32)OCO4)cc(OC)c1O (stereo partly specified)
active: [1]; at 11.0 µM 93% | [1]; at 33.0 µM 95% | [1]; at 100.0 µM 96% | [2]; at 33.0 µM 86% | [2]; at 100.0 µM 93% | [4]; at 100.0 µM 93% | [5]; at 3.7 µM 76% | [5]; at 11.0 µM 94% | [5]; at 33.0 µM 96% | [5]; [18] 96% | [5]; at 50.0 µM 97.1% | [5]; at 100.0 µM 97% | [6]; at 33.0 µM 92% | [6]; at 50.0 µM 98.8% | [6]; at 100.0 µM 96% | [7]; at 33.0 µM 75% | [7]; at 100.0 µM 93% | [8]; at 50.0 µM 78.3% | [10]; [18] 93% | [10]; at 50.0 µM 86.2% | [11]; at 50.0 µM 89.5% | [12]; at 33.0 µM 77% | [12]; at 100.0 µM 88% | [13]; at 33.0 µM 86% | [13]; at 100.0 µM 93% | [14]; at 11.0 µM 72% | [14]; at 33.0 µM 90% | [14]; at 100.0 µM 96% | [15]; at 50.0 µM 96.9% | [16]; at 33.0 µM 86% | [16]; at 100.0 µM 93%
inactive: [1]; at 1.2 µM 42% | [1]; at 3.7 µM 62% | [2]; at 1.2 µM 32% | [2]; at 3.7 µM 34% | [2]; at 11.0 µM 65% | [3]; at 1.2 µM -5% | [3]; at 3.7 µM -6% | [3]; at 11.0 µM -4% | [3]; at 33.0 µM -4% | [3]; at 100.0 µM -6% | [4]; at 1.2 µM 29% | [4]; at 3.7 µM 22% | [4]; at 11.0 µM 53% | [4]; at 33.0 µM 59% | [5]; at 1.2 µM 53% | [5]; [17] 64% | [6]; at 1.2 µM 1% | [6]; at 3.7 µM 17% | [6]; [17] 3% | [6]; at 11.0 µM 49% | [6]; [18] 46% | [7]; at 1.2 µM 9% | [7]; at 3.7 µM 8% | [7]; at 11.0 µM 65% | [8]; [17] 5% | [8]; [18] 45% | [9]; at 1.2 µM -3% | [9]; at 3.7 µM 0% | [9]; at 11.0 µM 24% | [9]; at 33.0 µM 58% | [9]; at 100.0 µM 51% | [10]; [17] 9% | [11]; at 1.2 µM 3% | [11]; at 3.7 µM 5% | [11]; [17] -36% | [11]; at 11.0 µM 31% | [11]; at 33.0 µM 50% | [11]; [18] 69% | [11]; at 100.0 µM 36% | [12]; at 1.2 µM 2% | [12]; at 3.7 µM 10% | [12]; at 11.0 µM 33% | [13]; at 1.2 µM 9% | [13]; at 3.7 µM 14% | [13]; at 11.0 µM 66% | [14]; at 1.2 µM 20% | [14]; at 3.7 µM 16% | [15]; [17] 2% | [15]; [18] 68% | [16]; at 1.2 µM 2% | [16]; at 3.7 µM 10% | [16]; at 11.0 µM 65%

O=C(O)C1C2CCC(C2)C1c1ccccc1 (stereo unspecified)
inactive: [1]; at 1.2 µM -1% | [1]; at 3.7 µM -3% | [1]; at 11.0 µM -6% | [1]; at 33.0 µM -3% | [1]; at 100.0 µM 20% | [2]; at 1.2 µM -1% | [2]; at 3.7 µM -2% | [2]; at 11.0 µM -4% | [2]; at 33.0 µM -1% | [2]; at 100.0 µM 26% | [3]; at 1.2 µM -1% | [3]; at 3.7 µM -2% | [3]; at 11.0 µM -2% | [3]; at 33.0 µM -2% | [3]; at 100.0 µM -3% | [4]; at 1.2 µM -1% | [4]; at 3.7 µM -1% | [4]; at 11.0 µM -4% | [4]; at 33.0 µM -5% | [4]; at 100.0 µM 31% | [5]; at 1.2 µM -10% | [5]; at 3.7 µM -51% | [5]; [17] -2% | [5]; at 11.0 µM 2% | [5]; at 33.0 µM -3% | [5]; [18] 10% | [5]; at 50.0 µM 19.4% | [5]; at 100.0 µM 34% | [6]; at 1.2 µM -1% | [6]; at 3.7 µM -4% | [6]; [17] -8% | [6]; at 11.0 µM -7% | [6]; at 33.0 µM -1% | [6]; [18] 8% | [6]; at 50.0 µM 14.4% | [6]; at 100.0 µM 31% | [7]; at 1.2 µM 0% | [7]; at 3.7 µM 0% | [7]; at 11.0 µM -5% | [7]; at 33.0 µM -8% | [7]; at 100.0 µM 13% | [8]; [17] -2% | [8]; [18] 8% | [8]; at 50.0 µM 10.2% | [9]; at 1.2 µM -7% | [9]; at 3.7 µM -10% | [9]; at 11.0 µM -6% | [9]; at 33.0 µM -1% | [9]; at 100.0 µM 18% | [10]; [17] -6% | [10]; [18] 8% | [10]; at 50.0 µM 11% | [11]; at 1.2 µM -1% | [11]; at 3.7 µM 11% | [11]; [17] 29% | [11]; at 11.0 µM 36% | [12]; at 1.2 µM -1% | [12]; at 3.7 µM 7% | [12]; at 11.0 µM -3% | [12]; at 33.0 µM 0% | [12]; at 100.0 µM 37% | [13]; at 1.2 µM -2% | [13]; at 3.7 µM -2% | [13]; at 11.0 µM -1% | [13]; at 33.0 µM -2% | [13]; at 100.0 µM 31% | [14]; at 1.2 µM -2% | [14]; at 3.7 µM 0% | [14]; at 11.0 µM 3% | [14]; at 33.0 µM 15% | [14]; at 100.0 µM 66% | [15]; [17] -1% | [15]; [18] 6% | [15]; at 50.0 µM 20.1% | [16]; at 1.2 µM 0% | [16]; at 3.7 µM -1% | [16]; at 11.0 µM -5% | [16]; at 33.0 µM 1% | [16]; at 100.0 µM 47%
active: [11]; at 33.0 µM 77% | [11]; [18] 90% | [11]; at 50.0 µM 95% | [11]; at 100.0 µM 94%

Cc1nc2ccccc2cc1C[N+]12CN3CN(CN(C3)C1)C2
inactive: [1]; at 1.2 µM 1% | [1]; at 3.7 µM 3% | [1]; at 11.0 µM 6% | [1]; at 33.0 µM 29% | [2]; at 1.2 µM 0% | [2]; at 3.7 µM -2% | [2]; at 11.0 µM 0% | [2]; at 33.0 µM 3% | [2]; at 100.0 µM 20% | [3]; at 1.2 µM 0% | [3]; at 3.7 µM 1% | [3]; at 11.0 µM 1% | [3]; at 33.0 µM 21% | [4]; at 1.2 µM 2% | [4]; at 3.7 µM 5% | [4]; at 11.0 µM 4% | [4]; at 33.0 µM 6% | [4]; at 100.0 µM 36% | [5]; at 1.2 µM 1% | [5]; at 3.7 µM 9% | [5]; [17] -7% | [5]; at 11.0 µM 7% | [5]; at 33.0 µM 25% | [5]; [18] 55% | [6]; at 1.2 µM 2% | [6]; at 3.7 µM 4%
active: [1]; at 100.0 µM 90% | [3]; at 100.0 µM 85% | [5]; at 50.0 µM 84% | [5]; at 100.0 µM 85%
